According to PubChem BioAssay AID1159580 (chemical genetic matrix, 2015):
Screen size: about 5,500 compounds; about 2,000 (36%) were called active. Roughly 18% stayed inconclusive and do not appear here. This is one part of the list. Values without a mark were called inactive. Cut-off read from the data, not from the text of the source: active = normalized growth mostly below about 0.91 (no sharp cut-off); inconclusive = no clear call, values can overlap the other calls; inactive = mostly above about 0.92.

Experiment: chemical genetic growth profiling, strain panel (AID 1159580);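 note: tested at 20 µM; growth read once vehicle control cultures reached saturation at 30 °C; 1 = growth at the plate median or of vehicle wells; lower values mean less growth of the strain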
Settings: S. cerevisiae deletion strains, growth OD

CCCN(CCC)C(=O)Cc1c(-c2ccc(Cl)cc2)nc2c(Cl)cc(Cl)cn12
normalized growth (locus YAL040C, strain CLN3, active compounds read low): 1 | normalized growth (locus YDR363W, strain ESC2, active compounds read low): 1.01 | normalized growth (locus YER002W, strain NOP16, active compounds read low): 1.05 | normalized growth (locus YMR307W, strain GAS1, active compounds read low): 1 | normalized growth (locus YNL128W, strain TEP1, active compounds read low): 1.01 | normalized growth (locus YNL153C, strain GIM3, active compounds read low): 1.02 | normalized growth (locus YNL175C, strain NOP13, active compounds read low): 1.03 | normalized growth (locus YNL197C, strain WHI3, active compounds read low): 1.03 | normalized growth (locus YNL224C, strain SQS1, active compounds read low): 1.01 | normalized growth (locus YNL322C, strain KRE1, active compounds read low): 0.985 | normalized growth (locus YOR083W, strain WHI5 (second series), active compounds read low): 1.08 | normalized growth (locus YPL241C, strain CIN2, active compounds read low): 0.992

CC(C)c1cccc(O)c(=O)c1
normalized growth (locus YAL021C, strain ccr4, active compounds read low): 0.0678 (active) | normalized growth (locus YAL026C, strain drs2, active compounds read low): 0.0622 (active) | normalized growth (locus YAL030W, strain snc1, active compounds read low): 0.0616 (active) | normalized growth (locus YBL061C, strain skt5, active compounds read low): 0.0689 (active) | normalized growth (locus YBR009C, strain hhf1, active compounds read low): 0.0635 (active) | normalized growth (locus YBR023C, strain chs3, active compounds read low): 0.0691 (active) | normalized growth (locus YBR171W, strain sec66, active compounds read low): 0.0935 (active) | normalized growth (locus YBR231C, strain swc5, active compounds read low): 0.0694 (active) | normalized growth (locus YBR279W, strain paf1, active compounds read low): 0.0689 (active) | normalized growth (locus YCL011C, strain gbp2, active compounds read low): 0.0593 (active) | normalized growth (locus YCL016C, strain dcc1, active compounds read low): 0.0739 (active) | normalized growth (locus YCL069W, strain vba3, active compounds read low): 0.0926 (active) | normalized growth (locus YCR088W, strain abp1, active compounds read low): 0.0649 (active) | normalized growth (locus YDL005C, strain med2, active compounds read low): 0.0881 (active) | normalized growth (locus YDL040C, strain nat1, active compounds read low): 0.0703 (active) | normalized growth (locus YDR001C, strain nth1, active compounds read low): 0.0642 (active) | normalized growth (locus YDR069C, strain doa4, active compounds read low): 0.0633 (active) | normalized growth (locus YDR137W, strain rgp1, active compounds read low): 0.0985 (active) | normalized growth (locus YDR159W, strain sac3, active compounds read low): 0.0917 (active) | normalized growth (locus YDR195W, strain ref2): 0.166 (active) | normalized growth (locus YDR297W, strain sur2, active compounds read low): 0.0622 (active) | normalized growth (locus YDR334W, strain swr1, active compounds read low): 0.0664 (active) | normalized growth (locus YDR335W, strain msn5, active compounds read low): 0.0638 (active) | normalized growth (locus YDR392W, strain spt3, active compounds read low): 0.0887 (active) | normalized growth (locus YEL003W, strain gim4, active compounds read low): 0.0581 (active) | normalized growth (locus YEL037C, strain rad23, active compounds read low): 0.0615 (active) | normalized growth (locus YEL061C, strain CIN8 (second series), active compounds read low): 0.0653 (active) | normalized growth (locus YER015W, strain faa2, active compounds read low): 0.0615 (active) | normalized growth (locus YER016W, strain bim1, active compounds read low): 0.067 (active) | normalized growth (locus YER111C, strain swi4, active compounds read low): 0.0815 (active) | normalized growth (locus YER155C, strain BEM2 (second series), active compounds read low): 0.0927 (active) | normalized growth (locus YFR010W, strain ubp6, active compounds read low): 0.072 (active) | normalized growth (locus YGL167C, strain pmr1, active compounds read low): 0.091 (active) | normalized growth (locus YGL173C, strain kem1, active compounds read low): 0.0718 (active) | normalized growth (locus YGL227W, strain vid30, active compounds read low): 0.0687 (active) | normalized growth (locus YGL240W, strain doc1, active compounds read low): 0.0871 (active) | normalized growth (locus YGL253W, strain hxk2, active compounds read low): 0.0611 (active) | normalized growth (locus YHR013C, strain ard1, active compounds read low): 0.113 (active) | normalized growth (locus YHR027C, strain rpn1, active compounds read low): 0.0609 (active) | normalized growth (locus YHR030C, strain SLT2, active compounds read low): 0.126 (active) | normalized growth (locus YHR079C, strain IRE1, active compounds read low): 0.146 (active) | normalized growth (locus YHR142W, strain chs7, active compounds read low): 0.0743 (active) | normalized growth (locus YJL092W, strain hpr5, active compounds read low): 0.0677 (active) | normalized growth (locus YJL095W, strain BCK1 (second series), active compounds read low): 0.0581 (active) | normalized growth (locus YJL095W, strain BCK1, active compounds read low): 0.145 (active) | normalized growth (locus YJL115W, strain asf1, active compounds read low): 0.0902 (active) | normalized growth (locus YJL129C, strain trk1, active compounds read low): 0.0856 (active) | normalized growth (locus YJL154C, strain vps35, active compounds read low): 0.0621 (active) | normalized growth (locus YJL164C, strain tpk1, active compounds read low): 0.0686 (active) | normalized growth (locus YJL166W, strain qcr8, active compounds read low): 0.0625 (active) | normalized growth (locus YJR066W, strain TOR1, active compounds read low): 0.0572 (active) | normalized growth (locus YKL160W, strain elf1, active compounds read low): 0.0788 (active) | normalized growth (locus YKR026C, strain gcn3, active compounds read low): 0.0743 (active) | normalized growth (locus YKR091W, strain srl3, active compounds read low): 0.0697 (active) | normalized growth (locus YLL001W, strain dnm1, active compounds read low): 0.0706 (active) | normalized growth (locus YLL026W, active compounds read low): 0.0634 (active) | normalized growth (locus YLL041C, strain sdh2, active compounds read low): 0.0616 (active) | normalized growth (locus YLR027C, strain aat2, active compounds read low): 0.0581 (active) | normalized growth (locus YLR113W, strain HOG1, active compounds read low): 0.217 (active) | normalized growth (locus YLR221C, strain rsa3, active compounds read low): 0.059 (active) | normalized growth (locus YLR258W, strain gsy2, active compounds read low): 0.0639 (active) | normalized growth (locus YLR262C, strain YPT6 (second series), active compounds read low): 0.0819 (active) | normalized growth (locus YLR320W, strain mms22, active compounds read low): 0.0828 (active) | normalized growth (locus YLR342W, strain FKS1, active compounds read low): 0.0743 (active) | normalized growth (locus YLR357W, strain rsc2, active compounds read low): 0.136 (active) | normalized growth (locus YLR370C, strain arc18, active compounds read low): 0.0652 (active) | normalized growth (locus YLR384C, strain iki3, active compounds read low): 0.0711 (active) | normalized growth (locus YML120C, strain ndi1, active compounds read low): 0.0618 (active) | normalized growth (locus YMR058W, strain fet3, active compounds read low): 0.0629 (active) | normalized growth (locus YMR125W, strain sto1, active compounds read low): 0.0871 (active) | normalized growth (locus YMR129W, active compounds read low): 0.0613 (active) | normalized growth (locus YMR205C, strain PFK2, active compounds read low): 0.091 (active) | normalized growth (locus YMR231W, strain pep5, active compounds read low): 0.0803 (active) | normalized growth (locus YNL071W, strain lat1, active compounds read low): 0.0663 (active) | normalized growth (locus YNL183C, strain NPR1, active compounds read low): 0.0186 (active) | normalized growth (locus YNL209W, strain ssb2, active compounds read low): 0.0585 (active) | normalized growth (locus YNL248C, strain rpa49, active compounds read low): 0.0753 (active) | normalized growth (locus YNL322C, strain KRE1 (second series), active compounds read low): 0.068 (active) | normalized growth (locus YNR049C, strain mso1, active compounds read low): 0.0605 (active) | normalized growth (locus YOR001W, strain rrp6, active compounds read low): 0.0684 (active) | normalized growth (locus YOR070C, strain gyp1, active compounds read low): 0.123 (active) | normalized growth (locus YOR080W, strain dia2, active compounds read low): 0.0682 (active) | normalized growth (locus YOR083W, strain WHI5, active compounds read low): 0.0692 (active) | normalized growth (locus YOR106W, strain vam3, active compounds read low): 0.0676 (active) | normalized growth (locus YOR231W, strain MKK1, active compounds read low): 0.134 (active) | normalized growth (locus YOR265W, strain rbl2, active compounds read low): 0.0639 (active) | normalized growth (locus YOR270C, strain vph1, active compounds read low): 0.101 (active) | normalized growth (locus YOR290C, strain snf2, active compounds read low): 0.0651 (active) | normalized growth (locus YPL051W, strain arl3, active compounds read low): 0.0708 (active) | normalized growth (locus YPL078C, strain atp4, active compounds read low): 0.0754 (active) | normalized growth (locus YPL106C, strain sse1, active compounds read low): 0.111 (active) | normalized growth (locus YPL240C, strain hsp82, active compounds read low): 0.0667 (active) | normalized growth (locus YPL256C, strain CLN2, active compounds read low): 0.121 (active)
